Measured values published in the supplement of paper PMC10849652.
About 7,900 targets were measured; listed, in parts, are those with a hit and a random draw of the rest. About 0.6% of all pairs of compound and target were hits.

How the values were obtained:
Test in all cases: log2 fold change, soluble protein after heating vs DMSO (PISA); higher = thermal stabilisation; K562 cells, 10 uM, 30 min; active = over 0.2 and 3.5 SD of the protein, either way, in both replicates (recomputed)
[1] = compound: CC1=C(C=C(C=C1)NC(=O)C2=CC(=CC=C2)C(C)(C)C#N)NC3=CC4=C(C=C3)N=CN(C4=O)C
Summary of the method: (§1)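 Values are thermal stability changes relative to control samples and are taken from duplicates. They are stated as log2 fold changes. Before quantification by TMTpro 16plex LC-MS/MS with equalised channel sums, K562 cells at 2×10^6 cells/mL were treated with 10 μM compound for 30 min, heated in aliquots for 3 min across 48°C-58°C, pooled, extracted in PBS with 0.5% NP-40 at 4°C, and centrifuged at 21,000xg for 90 min to give the soluble supernatant.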

[2] = compound: CC1=C(C=C(C=C1)NC(=O)C2=CC(=CC=C2)N(C)C)NC(=O)C3=CC=C(C=C3)O
Summary of the method: as §1

[3] = compound: CC1=CC=C(C=C1)SC2=C3C=C(SC3=CN=C2)C(=O)N
Summary of the method: as §1

[4] = compound: CC1=NC(=CC=C1)C2=C(N=C(N2)C(C)(C)C)C3=CC4=NC=CN=C4C=C3
Summary of the method: as §1

Nexturastat A = compound: CCCCN(Cc1ccc(C(=O)NO)cc1)C(=O)Nc1ccccc1 [Nexturastat A]
Summary of the method: as §1

vemurafenib = compound: CCCS(=O)(=O)Nc1ccc(F)c(C(=O)c2c[nH]c3ncc(-c4ccc(Cl)cc4)cc23)c1F [vemurafenib]
Summary of the method: as §1

[5] = compound: CCCS(=O)(=O)Nc1ccc(F)c(C(=O)c2c[nH]c3ncc(Cl)cc23)c1F
Summary of the method: as §1

[6] = compound: CCCc1cc(C)[nH]c(=O)c1CNC(=O)c1cc(-c2ccnc(N3CCN(C)CC3)c2)cc2c1cnn2C(C)C
Summary of the method: as §1

givinostat = compound: CCN(CC)Cc1ccc2cc(COC(=O)Nc3ccc(C(=O)NO)cc3)ccc2c1 [givinostat]
Summary of the method: as §1

barasertib = compound: CCN(CCCOc1ccc2c(Nc3cc(CC(=O)Nc4cccc(F)c4)[nH]n3)ncnc2c1)CCOP(=O)(O)O [barasertib]
Summary of the method: as §1

[7] = compound: CC[C@@H]1C(=O)N(C)c2cnc(Nc3ccc(C(=O)NC4CCN(C)CC4)cc3OC)nc2N1C1CCCC1
Summary of the method: as §1

volasertib = compound: CC[C@@H]1C(=O)N(C)c2cnc(Nc3ccc(C(=O)N[C@H]4CC[C@H](N5CCN(CC6CC6)CC5)CC4)cc3OC)nc2N1C(C)C [volasertib]
Summary of the method: as §1

[8] = compound: CC[C@H](C)N1C=C(C2=C(C=C(C=C21)C3=CN=C(C=C3)N4CCNCC4)C(=O)NCC5=C(C=C(NC5=O)C)C)C
Summary of the method: as §1

epoxomicin = compound: CC[C@H](C)[C@@H](C(=O)N[C@@H]([C@@H](C)O)C(=O)N[C@@H](CC(C)C)C(=O)[C@]1(CO1)C)NC(=O)[C@H]([C@@H](C)CC)N(C)C(=O)C [epoxomicin]
Summary of the method: as §1

[9] = compound: CCn1c(C(=O)N(C2CC2)C2CC2)cc2c3c(ncn3C)c(Nc3cc(C)n(C)n3)nc21
Summary of the method: as §1

[10] = compound: CN(C)CC(=O)Nc1ccc2[nH]c(=O)c3ccccc3c2c1
Summary of the method: as §1

rosiglitazone = compound: CN(CCOC1=CC=C(C=C1)C[C@H]2C(=O)NC(=O)S2)C3=CC=CC=N3 (racemic) [rosiglitazone]
Summary of the method: as §1

[11] = compound: CN1C2=C(C3=C1C(=O)N(N=C3)CC4=CC(=CC=C4)N)SC(=C2)S(=O)C
Summary of the method: as §1

[12] = compound: CCn1cc(-c2ccnc3[nH]c(-c4cccc(CN(C)C)c4)cc23)c(-c2ccc(NC(=O)N(C)C)cc2)n1
Summary of the method: as §1

[13] = compound: CN1CCC(CNc2ccc3ncc(-c4cccc(OC(F)(F)F)c4)n3n2)CC1
Summary of the method: as §1

Measured: log2 fold change

PDIK1L (UniProt Q8N165)
Sequence of UniProt Q8N165 (Q8N165 whole entry, looked up): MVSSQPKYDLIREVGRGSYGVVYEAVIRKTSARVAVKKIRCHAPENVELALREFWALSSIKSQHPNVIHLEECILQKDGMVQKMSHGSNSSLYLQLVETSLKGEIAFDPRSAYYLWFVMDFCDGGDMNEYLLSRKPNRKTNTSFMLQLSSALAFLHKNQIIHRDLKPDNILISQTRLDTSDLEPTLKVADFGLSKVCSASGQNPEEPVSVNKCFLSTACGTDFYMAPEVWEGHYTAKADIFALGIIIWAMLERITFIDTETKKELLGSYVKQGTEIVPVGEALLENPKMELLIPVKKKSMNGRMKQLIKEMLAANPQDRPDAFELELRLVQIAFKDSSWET
inactive: [1] -0.079 | [2] 0.031 | [3] -0.265 | [4] 0.068 | Nexturastat A -0.077 | vemurafenib 0.026 | [5] 0 | [6] 0.03 | givinostat 0.034 | barasertib 0.055 | [7] 0.123 | volasertib 0.108 | [8] -0.056 | epoxomicin -0.128 | [9] 0.123 | [10] -0.028 | rosiglitazone -0.135 | [11] 0.02

PTTG1IP (UniProt P53801)
Sequence of UniProt P53801 (P53801 whole entry, looked up): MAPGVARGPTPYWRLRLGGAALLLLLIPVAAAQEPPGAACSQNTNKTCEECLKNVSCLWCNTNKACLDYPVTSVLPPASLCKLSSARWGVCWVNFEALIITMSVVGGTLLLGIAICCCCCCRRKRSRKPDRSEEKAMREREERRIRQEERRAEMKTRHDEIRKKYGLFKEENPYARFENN
active: [13] -0.771
inactive: [1] 0.122 | [3] -0.107 | [4] -0.062 | Nexturastat A -0.024 | vemurafenib -0.059 | [5] 0.02 | [6] 0.008 | givinostat -0.124 | barasertib -0.025 | [7] -0.223 | volasertib -0.05 | [8] -0.154 | epoxomicin -0.017 | [9] -0.176 | [12] -0.01 | [10] -0.041 | rosiglitazone 0.011 | [11] 0.009

POLR3D (UniProt P05423)
inactive: [1] -0.078 | [2] 0.014 | [3] -0.01 | [4] -0.023 | Nexturastat A 0.153 | vemurafenib 0.03 | [5] 0.055 | [6] 0.104 | givinostat 0.065 | barasertib 0.098 | [8] 0.107 | epoxomicin -0.066 | [9] -0.06 | [12] 0.032 | [10] 0.018 | rosiglitazone -0.005 | [11] 0.61 | [13] -0.035
active: volasertib -0.394

PARP1 (UniProt P09874)
active: [6] 0.555 | volasertib -0.57
inactive: [1] 0.116 | [2] -0.149 | [3] 0.071 | [4] 0.107 | Nexturastat A -0.13 | vemurafenib 0.112 | [5] 0.145 | givinostat 0.045 | barasertib 0.122 | [7] -0.233 | [8] 0.162 | epoxomicin 0.1 | [9] -0.088 | [12] 0.302 | rosiglitazone 0.086 | [11] 0.027 | [13] -0.146

POLR2C (UniProt P19387)
inactive: [1] -0.097 | [2] -0.058 | [3] 0.038 | [4] -0.011 | Nexturastat A 0.126 | vemurafenib 0.021 | [5] 0.066 | [6] -0.005 | givinostat 0.042 | barasertib 0.022 | [7] 0.059 | volasertib -0.187 | [8] 0.017 | epoxomicin 0.075 | [9] -0.035 | [10] 0.006 | rosiglitazone 0.042 | [11] -0.04

POLB (UniProt P06746)
inactive: [1] 0.086 | [2] -0.211 | [3] 0.009 | Nexturastat A 0.189 | [5] 0.178 | givinostat -0.026 | [7] -0.127 | volasertib -0.073 | [8] 0.077 | epoxomicin 0.043 | [9] -0.078 | [12] 0.111 | [11] 0.016 | [13] -0.156

PKM isoform 2 (UniProt P14618)
Sequence of UniProt P14618 (P14618 whole entry, looked up): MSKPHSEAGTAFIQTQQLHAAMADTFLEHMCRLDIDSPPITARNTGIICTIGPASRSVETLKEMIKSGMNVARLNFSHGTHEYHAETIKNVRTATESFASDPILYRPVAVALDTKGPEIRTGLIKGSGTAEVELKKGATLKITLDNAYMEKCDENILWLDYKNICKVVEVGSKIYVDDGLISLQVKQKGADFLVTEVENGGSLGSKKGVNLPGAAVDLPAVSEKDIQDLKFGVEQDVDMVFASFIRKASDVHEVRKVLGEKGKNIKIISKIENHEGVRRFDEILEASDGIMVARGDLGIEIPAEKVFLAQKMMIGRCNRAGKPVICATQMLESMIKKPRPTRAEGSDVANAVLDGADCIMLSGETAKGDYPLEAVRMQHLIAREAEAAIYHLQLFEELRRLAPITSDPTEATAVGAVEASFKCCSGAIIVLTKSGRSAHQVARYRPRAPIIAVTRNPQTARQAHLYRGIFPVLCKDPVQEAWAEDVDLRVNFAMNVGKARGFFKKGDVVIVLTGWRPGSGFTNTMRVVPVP
inactive: [1] -0.13 | [2] -0.082 | [3] 0.049 | [4] 0.033 | Nexturastat A 0.267 | vemurafenib 0.088 | [5] 0.094 | [6] 0.056 | barasertib -0.005 | [7] 0 | volasertib 0.091 | [8] 0.018 | epoxomicin 0.29 | [12] -0.006 | [10] 0.053 | rosiglitazone -0.1 | [11] -0.184 | [13] -0.046

PPP1R12C (UniProt Q9BZL4)
Sequence of UniProt Q9BZL4 (Q9BZL4 whole entry, looked up): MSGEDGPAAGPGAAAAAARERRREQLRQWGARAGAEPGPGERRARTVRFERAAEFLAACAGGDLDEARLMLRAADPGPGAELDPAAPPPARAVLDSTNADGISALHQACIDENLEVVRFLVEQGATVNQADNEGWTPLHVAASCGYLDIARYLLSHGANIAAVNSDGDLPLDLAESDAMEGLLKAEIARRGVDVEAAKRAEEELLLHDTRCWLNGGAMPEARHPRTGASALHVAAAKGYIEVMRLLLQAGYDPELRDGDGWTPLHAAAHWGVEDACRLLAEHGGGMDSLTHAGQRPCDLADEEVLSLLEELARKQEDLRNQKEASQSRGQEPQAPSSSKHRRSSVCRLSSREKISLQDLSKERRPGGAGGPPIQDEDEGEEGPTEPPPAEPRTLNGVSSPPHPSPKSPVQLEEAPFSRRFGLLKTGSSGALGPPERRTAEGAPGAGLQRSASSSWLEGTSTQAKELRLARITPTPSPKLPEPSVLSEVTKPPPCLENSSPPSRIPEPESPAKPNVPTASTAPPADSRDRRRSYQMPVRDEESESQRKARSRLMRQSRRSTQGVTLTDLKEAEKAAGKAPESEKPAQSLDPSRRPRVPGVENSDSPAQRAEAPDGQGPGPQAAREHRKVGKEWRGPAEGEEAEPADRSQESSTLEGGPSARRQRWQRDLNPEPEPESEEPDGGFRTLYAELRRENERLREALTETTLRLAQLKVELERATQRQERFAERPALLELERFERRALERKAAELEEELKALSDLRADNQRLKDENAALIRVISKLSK
inactive: [1] -0.048 | [2] 0.027 | [3] 0.124 | Nexturastat A 0.154 | vemurafenib -0.023 | [5] 0.265 | [6] 0.04 | givinostat 0.089 | barasertib 0.112 | [7] 0.029 | volasertib -0.027 | [8] 0.204 | epoxomicin -0.102 | [9] -0.094 | [12] -0.116 | [10] -0.03 | rosiglitazone -0.031 | [11] 0.013 | [13] 0.029

POM121 (UniProt Q96HA1)
inactive: [1] -0.045 | [2] -0.032 | [3] -0.056 | [4] -0.074 | Nexturastat A 0.117 | vemurafenib -0.039 | [5] 0.007 | givinostat 0.119 | barasertib 0.111 | [7] -0.017 | volasertib -0.027 | [8] 0.056 | epoxomicin -0.062 | [9] -0.037 | [12] 0.03 | [10] -0.071 | rosiglitazone 0.001 | [11] 0.137 | [13] -0.149

PRKD3 (UniProt O94806)
Sequence of UniProt O94806 (O94806 whole entry, looked up): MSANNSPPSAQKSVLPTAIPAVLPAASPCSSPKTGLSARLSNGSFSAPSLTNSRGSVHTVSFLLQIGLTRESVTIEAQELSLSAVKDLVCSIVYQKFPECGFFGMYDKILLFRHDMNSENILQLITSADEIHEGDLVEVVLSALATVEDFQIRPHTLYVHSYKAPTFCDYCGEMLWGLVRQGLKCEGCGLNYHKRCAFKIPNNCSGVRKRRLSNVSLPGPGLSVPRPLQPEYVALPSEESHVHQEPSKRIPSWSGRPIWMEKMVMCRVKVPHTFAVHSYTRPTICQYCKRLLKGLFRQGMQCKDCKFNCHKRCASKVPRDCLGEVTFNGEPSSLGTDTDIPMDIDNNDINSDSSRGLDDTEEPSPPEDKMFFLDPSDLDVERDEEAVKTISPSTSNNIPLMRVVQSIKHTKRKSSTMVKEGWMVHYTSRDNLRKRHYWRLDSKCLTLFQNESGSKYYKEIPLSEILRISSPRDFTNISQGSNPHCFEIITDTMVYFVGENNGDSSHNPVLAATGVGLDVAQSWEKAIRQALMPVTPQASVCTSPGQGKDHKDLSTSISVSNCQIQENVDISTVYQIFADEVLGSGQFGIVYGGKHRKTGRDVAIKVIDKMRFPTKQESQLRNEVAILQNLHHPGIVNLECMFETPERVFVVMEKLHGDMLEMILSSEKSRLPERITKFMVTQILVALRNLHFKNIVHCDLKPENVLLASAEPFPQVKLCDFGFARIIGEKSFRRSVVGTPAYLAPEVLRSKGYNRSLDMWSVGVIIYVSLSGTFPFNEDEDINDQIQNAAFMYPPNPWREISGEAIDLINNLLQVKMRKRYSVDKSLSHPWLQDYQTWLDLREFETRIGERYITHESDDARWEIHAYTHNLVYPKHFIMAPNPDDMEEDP
inactive: [1] 0.096 | [2] -0.052 | [4] -0.012 | vemurafenib 0.294 | [6] 0.115 | givinostat -0.008 | barasertib 0.086 | [9] -0.033 | [12] -0.125 | [10] 0.059 | rosiglitazone 0.192 | [11] -0.002 | [13] -0.418

POGZ (UniProt Q7Z3K3)
inactive: [1] 0.037 | [2] -0.025 | [3] 0.028 | [4] 0.008 | Nexturastat A -0.127 | vemurafenib 0.122 | [5] -0.024 | givinostat -0.142 | [7] -0.077 | volasertib -0.293 | epoxomicin 0.08 | [9] -0.088 | [12] -0.192 | [10] 0.07 | [11] 0.006 | [13] 0.063

PHKA1 (UniProt P46020)
Sequence of UniProt P46020 (P46020 whole entry, looked up): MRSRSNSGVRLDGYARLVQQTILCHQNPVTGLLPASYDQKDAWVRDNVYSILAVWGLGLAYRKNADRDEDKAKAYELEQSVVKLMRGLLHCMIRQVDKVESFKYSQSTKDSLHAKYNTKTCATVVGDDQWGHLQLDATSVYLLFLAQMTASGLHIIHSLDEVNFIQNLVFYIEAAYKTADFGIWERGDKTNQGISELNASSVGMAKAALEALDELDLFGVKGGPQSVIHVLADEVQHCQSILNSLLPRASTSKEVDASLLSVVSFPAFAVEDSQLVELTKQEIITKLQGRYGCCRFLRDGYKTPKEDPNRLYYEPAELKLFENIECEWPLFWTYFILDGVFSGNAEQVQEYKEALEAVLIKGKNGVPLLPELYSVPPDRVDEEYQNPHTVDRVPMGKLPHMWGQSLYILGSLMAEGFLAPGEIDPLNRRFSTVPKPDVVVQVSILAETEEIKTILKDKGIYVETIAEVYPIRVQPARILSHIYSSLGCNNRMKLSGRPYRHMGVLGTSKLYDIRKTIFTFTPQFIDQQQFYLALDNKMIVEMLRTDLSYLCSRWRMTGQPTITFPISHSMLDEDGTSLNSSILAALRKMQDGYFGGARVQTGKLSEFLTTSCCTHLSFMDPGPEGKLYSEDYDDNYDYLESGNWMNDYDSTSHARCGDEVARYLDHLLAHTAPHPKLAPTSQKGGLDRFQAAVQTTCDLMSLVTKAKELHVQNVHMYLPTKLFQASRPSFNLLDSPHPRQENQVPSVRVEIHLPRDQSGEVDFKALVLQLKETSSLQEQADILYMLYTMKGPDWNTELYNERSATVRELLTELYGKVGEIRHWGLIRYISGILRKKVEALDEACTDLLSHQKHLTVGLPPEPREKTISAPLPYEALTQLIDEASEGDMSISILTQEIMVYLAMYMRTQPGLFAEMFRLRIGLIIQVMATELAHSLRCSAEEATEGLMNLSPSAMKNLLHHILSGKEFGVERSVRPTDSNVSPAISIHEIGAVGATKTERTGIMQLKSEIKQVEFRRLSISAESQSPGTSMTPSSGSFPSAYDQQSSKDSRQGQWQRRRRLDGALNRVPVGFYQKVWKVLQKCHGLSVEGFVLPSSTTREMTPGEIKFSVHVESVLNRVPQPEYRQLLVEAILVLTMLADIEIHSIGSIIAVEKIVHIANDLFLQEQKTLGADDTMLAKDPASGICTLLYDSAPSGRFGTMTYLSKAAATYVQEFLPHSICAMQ
inactive: [1] -0.027 | [2] -0.155 | [3] -0.062 | [4] -0.033 | Nexturastat A 0.047 | [5] 0.019 | [6] 0.076 | givinostat -0.024 | barasertib -0.133 | [7] 0.042 | volasertib -0.367 | [8] 0.076 | epoxomicin -0.039 | [9] -0.019 | [12] 0.143 | rosiglitazone -0.038 | [11] 0.112 | [13] -0.045

PTP4A2 (UniProt Q12974)
Sequence of UniProt Q12974 (Q12974 whole entry, looked up): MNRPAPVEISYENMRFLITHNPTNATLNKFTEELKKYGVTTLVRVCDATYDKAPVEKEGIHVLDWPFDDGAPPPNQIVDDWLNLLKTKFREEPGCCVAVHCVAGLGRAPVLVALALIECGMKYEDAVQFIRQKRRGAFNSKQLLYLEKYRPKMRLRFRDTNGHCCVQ
inactive: [1] 0.026 | [2] -0.045 | [3] 0.012 | [4] 0.076 | Nexturastat A -0.069 | vemurafenib -0.002 | [5] -0.129 | [6] 0.02 | givinostat -0.022 | barasertib -0.006 | [7] 0.039 | volasertib 0.083 | [8] 0.077 | epoxomicin 0.153 | [9] 0.027 | [10] -0.026 | rosiglitazone -0.124 | [11] -0.003

PNPLA4 (UniProt P41247)
inactive: [1] 0.418 | [2] -0.04 | [3] 0.409 | [4] 0.273 | vemurafenib -0.093 | [5] -0.025 | [6] -0.277 | barasertib 0.042 | [7] -0.152 | volasertib -0.093 | [8] -0.039 | [9] -0.083 | [10] -0.004 | rosiglitazone -0.081 | [11] 0.126
active: givinostat 1.1

QRICH1 (UniProt Q2TAL8)
inactive: [1] 0.064 | [2] -0.021 | [3] 0.06 | [4] 0.192 | Nexturastat A 0.158 | vemurafenib 0.173 | [5] 0.122 | [6] -0.215 | givinostat 0.07 | barasertib 0.214 | volasertib -0.39 | [8] 0.07 | epoxomicin 0.027 | [9] -0.163 | [10] 0.258 | rosiglitazone -0.017 | [11] 0
active: [7] -0.464

PTPA (UniProt A6PVN8)
inactive: [1] 0.062 | [2] -0.128 | [3] -0.15 | Nexturastat A -0.038 | vemurafenib -0.065 | [5] -0.11 | [6] 0.038 | barasertib 0.01 | [7] 0.051 | volasertib -0.041 | [8] -0.03 | epoxomicin 0.053 | [9] 0.099 | [12] 0.047 | [10] 0.016 | rosiglitazone -0.105 | [11] 0.069 | [13] 0.011
active: givinostat -0.857

PRKD2 isoform 3 (UniProt Q9BZL6)
Sequence of UniProt Q9BZL6 (Q9BZL6 whole entry, looked up): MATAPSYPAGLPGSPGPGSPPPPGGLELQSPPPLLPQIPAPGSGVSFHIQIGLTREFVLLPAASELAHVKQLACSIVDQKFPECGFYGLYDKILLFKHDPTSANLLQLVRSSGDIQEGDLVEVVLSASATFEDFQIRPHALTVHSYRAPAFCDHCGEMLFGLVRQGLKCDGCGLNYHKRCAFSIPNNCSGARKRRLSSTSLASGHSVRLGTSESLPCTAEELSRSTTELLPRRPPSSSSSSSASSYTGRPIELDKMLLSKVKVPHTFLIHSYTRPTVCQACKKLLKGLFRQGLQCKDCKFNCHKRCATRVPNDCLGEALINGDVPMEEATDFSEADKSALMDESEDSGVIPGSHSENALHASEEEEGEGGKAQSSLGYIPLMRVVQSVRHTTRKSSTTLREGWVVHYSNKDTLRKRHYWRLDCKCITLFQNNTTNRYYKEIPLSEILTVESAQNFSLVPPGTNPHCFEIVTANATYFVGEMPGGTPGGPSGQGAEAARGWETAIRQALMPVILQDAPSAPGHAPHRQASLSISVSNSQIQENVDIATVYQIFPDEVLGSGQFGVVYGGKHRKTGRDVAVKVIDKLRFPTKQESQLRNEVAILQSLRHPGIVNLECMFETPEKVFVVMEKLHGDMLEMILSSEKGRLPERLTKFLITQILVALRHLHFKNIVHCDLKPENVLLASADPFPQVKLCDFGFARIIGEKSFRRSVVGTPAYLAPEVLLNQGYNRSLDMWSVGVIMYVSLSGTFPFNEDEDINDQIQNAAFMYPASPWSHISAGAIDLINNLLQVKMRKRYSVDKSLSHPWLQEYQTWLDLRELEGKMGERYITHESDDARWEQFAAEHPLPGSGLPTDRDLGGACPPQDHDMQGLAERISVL
inactive: [1] 0.296 | [2] -0.26 | [3] 0.117 | [4] 0.028 | Nexturastat A 0.006 | vemurafenib 0.024 | [5] 0.058 | [6] 0.083 | givinostat -0.009 | barasertib 0.093 | [8] 0.149 | epoxomicin 0.049 | [9] 0.005 | [12] -0.089 | [10] 0.042 | rosiglitazone 0.144 | [11] 0.056 | [13] -0.316
active: volasertib -0.674

PATL1 (UniProt Q86TB9)
inactive: [1] 0.038 | [2] 0.031 | [3] -0.025 | [4] -0.064 | Nexturastat A 0.123 | vemurafenib -0.118 | [5] 0.005 | [6] 0.1 | givinostat 0.039 | barasertib 0.014 | [7] 0.109 | volasertib 0.013 | epoxomicin -0.041 | [9] -0.022 | [12] 0.051 | [10] 0.007 | rosiglitazone 0.078 | [11] 0.104
active: [13] -0.445
